Assay in all cases: DAPPL (digital affinity profiling via proximity ligation, sequencing); 10 mM Tris-HCl pH 7.5, 50 mM NaCl, 1 mM DTT, 4% glycerol, room temperature, 30 min; GST-TFs on glutathione beads, 16-mer random dsDNA library, 0.1% formaldehyde crosslink after washing; high values mean tight binding
Holding throughout (conditions): protein: recombinant; tags: N-terminal GST; dsDNA, one strand shown

The target of one experiment is T1, ERF (Homo sapiens, UniProt P50548 1-548).
T1 sequence: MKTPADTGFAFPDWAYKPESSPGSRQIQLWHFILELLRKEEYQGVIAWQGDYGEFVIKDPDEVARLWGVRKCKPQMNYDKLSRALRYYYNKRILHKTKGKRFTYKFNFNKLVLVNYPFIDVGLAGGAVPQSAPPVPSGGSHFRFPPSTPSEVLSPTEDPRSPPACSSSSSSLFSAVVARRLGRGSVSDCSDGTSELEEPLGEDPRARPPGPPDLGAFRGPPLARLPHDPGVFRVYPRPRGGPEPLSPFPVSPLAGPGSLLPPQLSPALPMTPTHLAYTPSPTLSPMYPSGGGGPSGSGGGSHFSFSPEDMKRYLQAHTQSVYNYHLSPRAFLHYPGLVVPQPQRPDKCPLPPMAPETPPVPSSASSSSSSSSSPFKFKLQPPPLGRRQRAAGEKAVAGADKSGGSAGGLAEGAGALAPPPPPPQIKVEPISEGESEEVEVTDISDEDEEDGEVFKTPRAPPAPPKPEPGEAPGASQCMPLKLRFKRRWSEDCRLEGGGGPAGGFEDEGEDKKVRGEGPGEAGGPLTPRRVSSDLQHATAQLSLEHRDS
A digest of the protocol:
(§1)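 Binding signal is given per hexamer as its read frequency for a factor divided by its frequency in the tag-only sample. GST-fused human transcription factors were expressed in yeast, captured on glutathione beads, barcoded with DNA and pooled with that sample, then incubated with 200 nmole of a 16-mer random double-stranded DNA library in Tris/NaCl/DTT/glycerol buffer for 30 min at room temperature. The pools were then washed, crosslinked, proximity-ligated, amplified by PCR and sequenced on an Illumina NextSeq500.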

For another experiment, the target named is T2, ETV3L (Homo sapiens, UniProt Q6ZN32 1-361).
T2 sequence: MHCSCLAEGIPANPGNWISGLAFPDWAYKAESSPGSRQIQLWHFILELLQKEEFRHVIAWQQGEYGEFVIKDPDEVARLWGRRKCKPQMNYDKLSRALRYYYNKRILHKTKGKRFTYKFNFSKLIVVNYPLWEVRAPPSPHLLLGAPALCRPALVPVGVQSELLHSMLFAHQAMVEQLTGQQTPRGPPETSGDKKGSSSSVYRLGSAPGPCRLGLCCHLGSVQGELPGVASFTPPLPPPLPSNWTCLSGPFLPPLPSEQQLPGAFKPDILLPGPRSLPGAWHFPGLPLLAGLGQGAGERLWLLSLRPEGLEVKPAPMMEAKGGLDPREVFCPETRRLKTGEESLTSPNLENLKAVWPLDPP
A digest of the protocol: as §1

A further experiment has as its target T3, ETS2 (Homo sapiens, UniProt P15036 1-469).
T3 sequence: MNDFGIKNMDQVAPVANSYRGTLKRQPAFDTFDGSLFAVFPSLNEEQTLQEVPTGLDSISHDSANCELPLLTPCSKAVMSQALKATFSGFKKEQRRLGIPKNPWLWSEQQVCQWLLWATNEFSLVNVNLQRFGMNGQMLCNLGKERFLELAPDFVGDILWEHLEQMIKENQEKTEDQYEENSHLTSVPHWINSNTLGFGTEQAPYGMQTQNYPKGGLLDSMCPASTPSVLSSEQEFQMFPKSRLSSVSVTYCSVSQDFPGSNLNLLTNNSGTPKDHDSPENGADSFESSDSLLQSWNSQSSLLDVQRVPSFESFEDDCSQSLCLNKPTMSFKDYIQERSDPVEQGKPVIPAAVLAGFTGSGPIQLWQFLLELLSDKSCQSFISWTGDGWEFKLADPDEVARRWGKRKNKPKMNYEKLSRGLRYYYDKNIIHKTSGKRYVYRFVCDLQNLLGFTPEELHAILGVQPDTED
A digest of the protocol: as §1

Another experiment concerns the target T4, SPDEF (Homo sapiens, UniProt O95238 1-335).
T4 sequence: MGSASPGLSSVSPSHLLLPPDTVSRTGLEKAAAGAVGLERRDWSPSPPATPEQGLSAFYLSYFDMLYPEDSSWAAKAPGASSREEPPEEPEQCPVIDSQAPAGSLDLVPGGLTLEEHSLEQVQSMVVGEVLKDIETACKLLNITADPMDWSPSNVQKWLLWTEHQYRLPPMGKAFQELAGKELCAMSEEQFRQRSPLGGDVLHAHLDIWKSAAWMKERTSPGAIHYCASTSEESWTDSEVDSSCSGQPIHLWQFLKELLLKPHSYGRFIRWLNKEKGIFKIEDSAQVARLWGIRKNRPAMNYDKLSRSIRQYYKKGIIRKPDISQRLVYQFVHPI
The gist of the method: as §1

For the next experiment, the target named is T5, ETV7 (Homo sapiens, UniProt Q9Y603 1-341).
T5 sequence: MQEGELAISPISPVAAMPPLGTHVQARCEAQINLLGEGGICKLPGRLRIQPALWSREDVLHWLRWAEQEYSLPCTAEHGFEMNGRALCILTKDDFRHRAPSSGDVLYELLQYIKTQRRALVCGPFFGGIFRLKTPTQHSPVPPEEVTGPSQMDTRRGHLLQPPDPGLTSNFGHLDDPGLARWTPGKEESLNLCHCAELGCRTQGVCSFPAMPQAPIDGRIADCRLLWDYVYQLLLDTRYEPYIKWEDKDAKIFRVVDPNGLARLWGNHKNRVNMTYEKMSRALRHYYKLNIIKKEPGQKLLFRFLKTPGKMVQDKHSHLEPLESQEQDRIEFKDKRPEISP
The gist of the method:
as §1

For another experiment, the target named is T6, ELF5 (Homo sapiens, UniProt Q9UKW6-2 1-255).
T6 sequence: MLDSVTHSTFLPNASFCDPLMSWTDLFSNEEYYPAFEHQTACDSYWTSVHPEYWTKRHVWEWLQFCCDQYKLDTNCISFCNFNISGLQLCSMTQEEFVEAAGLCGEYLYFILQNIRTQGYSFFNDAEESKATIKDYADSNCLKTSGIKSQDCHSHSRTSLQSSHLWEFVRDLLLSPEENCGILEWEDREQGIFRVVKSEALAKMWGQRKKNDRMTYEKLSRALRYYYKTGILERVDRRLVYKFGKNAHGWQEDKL
A digest of the protocol: as §1

In the next experiment the target is T7, ETV3 (Homo sapiens, UniProt P41162-2 1-143).
T7 sequence: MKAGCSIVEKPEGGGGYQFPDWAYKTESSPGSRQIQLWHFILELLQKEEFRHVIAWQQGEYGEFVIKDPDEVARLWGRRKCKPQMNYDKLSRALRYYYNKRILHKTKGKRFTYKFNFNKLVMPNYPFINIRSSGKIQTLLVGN
A digest of the protocol: as §1

The target in another experiment is ETV6 (Homo sapiens, UniProt P41212 1-452). The gist of the method: as §1
ETV6, sequence (P41212 whole entry): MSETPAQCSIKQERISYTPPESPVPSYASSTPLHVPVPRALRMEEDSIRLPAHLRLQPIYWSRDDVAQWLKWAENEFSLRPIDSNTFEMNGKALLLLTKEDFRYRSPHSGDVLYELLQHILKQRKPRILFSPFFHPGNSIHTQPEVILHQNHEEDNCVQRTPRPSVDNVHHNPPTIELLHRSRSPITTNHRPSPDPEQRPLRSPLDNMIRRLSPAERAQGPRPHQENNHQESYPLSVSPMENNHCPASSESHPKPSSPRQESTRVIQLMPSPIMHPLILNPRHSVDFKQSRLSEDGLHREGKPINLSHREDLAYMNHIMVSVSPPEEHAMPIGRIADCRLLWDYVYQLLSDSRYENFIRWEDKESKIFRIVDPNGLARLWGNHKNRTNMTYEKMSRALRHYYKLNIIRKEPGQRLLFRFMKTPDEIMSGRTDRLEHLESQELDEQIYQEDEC

With ACCATA, the binding signal with ERF was 1.15 fold enrichment (6-mer frequency, TF over GST control); with ETV3L it was 1.25 fold enrichment (6-mer frequency, TF over GST control); with ETS2, 1.17 fold enrichment (6-mer frequency, TF over GST control); with SPDEF, 1.17 fold enrichment (6-mer frequency, TF over GST control); in the experiment with ETV7, 1.11 fold enrichment (6-mer frequency, TF over GST control); in the experiment with ELF5 it was 1.15 fold enrichment (6-mer frequency, TF over GST control). Further, the binding signal in the experiment with ETV3 is 1.19 fold enrichment (6-mer frequency, TF over GST control); in the experiment with ETV6 it was 1.16 fold enrichment (6-mer frequency, TF over GST control).
Take ACAATG: the binding signal was 1.12 fold enrichment (6-mer frequency, TF over GST control) with ERF; 1.03 fold enrichment (6-mer frequency, TF over GST control) with ETV3L; 1.09 fold enrichment (6-mer frequency, TF over GST control) in the experiment with ETS2; 1.03 fold enrichment (6-mer frequency, TF over GST control) in the experiment with SPDEF; 1.12 fold enrichment (6-mer frequency, TF over GST control) with ETV7; 1.08 fold enrichment (6-mer frequency, TF over GST control) with ELF5. Moreover, the binding signal is 1.11 fold enrichment (6-mer frequency, TF over GST control) with ETV3 and 1.06 fold enrichment (6-mer frequency, TF over GST control) in the experiment with ETV6.
On to ACATCA, for which the binding signal was 1.13 fold enrichment (6-mer frequency, TF over GST control) with ERF; 1.08 fold enrichment (6-mer frequency, TF over GST control) in the experiment with ETV3L; 1.11 fold enrichment (6-mer frequency, TF over GST control) with ETS2; 1.07 fold enrichment (6-mer frequency, TF over GST control) with SPDEF; 1.1 fold enrichment (6-mer frequency, TF over GST control) in the experiment with ETV7; 1.07 fold enrichment (6-mer frequency, TF over GST control) in the experiment with ELF5. Further, the binding signal with ETV3 is 1.14 fold enrichment (6-mer frequency, TF over GST control); with ETV6, 1.16 fold enrichment (6-mer frequency, TF over GST control).
Take ACCACT: the binding signal with ERF is 1.22 fold enrichment (6-mer frequency, TF over GST control); with ETV3L, 1.36 fold enrichment (6-mer frequency, TF over GST control); in the experiment with ETS2 it was 1.29 fold enrichment (6-mer frequency, TF over GST control); with SPDEF it was 1.25 fold enrichment (6-mer frequency, TF over GST control); with ETV7, 1.24 fold enrichment (6-mer frequency, TF over GST control); with ELF5 it was 1.25 fold enrichment (6-mer frequency, TF over GST control). The binding signal with ETV3 is 1.24 fold enrichment (6-mer frequency, TF over GST control); with ETV6, 1.28 fold enrichment (6-mer frequency, TF over GST control).
Consider CACTCA, for which the binding signal with ERF is 1.2 fold enrichment (6-mer frequency, TF over GST control); in the experiment with ETV3L, 1.11 fold enrichment (6-mer frequency, TF over GST control); in the experiment with ETS2, 1.16 fold enrichment (6-mer frequency, TF over GST control); with SPDEF, 1.14 fold enrichment (6-mer frequency, TF over GST control); in the experiment with ETV7, 1.21 fold enrichment (6-mer frequency, TF over GST control); with ELF5, 1.12 fold enrichment (6-mer frequency, TF over GST control). For the same sequence, the binding signal in the experiment with ETV3 was 1.09 fold enrichment (6-mer frequency, TF over GST control); with ETV6 it was 1.14 fold enrichment (6-mer frequency, TF over GST control).
Regarding CCGGTC, the binding signal in the experiment with ERF is 1.1 fold enrichment (6-mer frequency, TF over GST control); in the experiment with ETV3L it was 1.13 fold enrichment (6-mer frequency, TF over GST control); in the experiment with ETS2, 1.2 fold enrichment (6-mer frequency, TF over GST control); with SPDEF, 1.38 fold enrichment (6-mer frequency, TF over GST control); with ETV7, 1.22 fold enrichment (6-mer frequency, TF over GST control); with ELF5, 1.13 fold enrichment (6-mer frequency, TF over GST control). The binding signal with ETV3 is 1.2 fold enrichment (6-mer frequency, TF over GST control); with ETV6, 1.15 fold enrichment (6-mer frequency, TF over GST control).

For the origin of these results see article PMC7862700, “An all-to-all approach to the identification of sequence-specific readers for epigenetic DNA modifications on cytosine”.
